About 1,100 (0.31%) of roughly 360,000 compounds were called active. This is one part of a sample in which actives are shown more often than they occur. A number with no mark means an inactive call. Rule as the data show it: active = activity change above about 30% (passing the limit was not always enough); inactive = the rest.
biological target: Hepatocyte nuclear factor 4-alpha (Homo sapiens) (UniProt P41235); test: HNF4-alpha DNA association modulation – biochemical, fluorescence polarization, FITC-DNA, primary screen (AID 1224865); details: HNF4a-FITC DNA binding, 1 h, at 10 µM, hits give high values
Sequence (P41235 whole entry, looked up): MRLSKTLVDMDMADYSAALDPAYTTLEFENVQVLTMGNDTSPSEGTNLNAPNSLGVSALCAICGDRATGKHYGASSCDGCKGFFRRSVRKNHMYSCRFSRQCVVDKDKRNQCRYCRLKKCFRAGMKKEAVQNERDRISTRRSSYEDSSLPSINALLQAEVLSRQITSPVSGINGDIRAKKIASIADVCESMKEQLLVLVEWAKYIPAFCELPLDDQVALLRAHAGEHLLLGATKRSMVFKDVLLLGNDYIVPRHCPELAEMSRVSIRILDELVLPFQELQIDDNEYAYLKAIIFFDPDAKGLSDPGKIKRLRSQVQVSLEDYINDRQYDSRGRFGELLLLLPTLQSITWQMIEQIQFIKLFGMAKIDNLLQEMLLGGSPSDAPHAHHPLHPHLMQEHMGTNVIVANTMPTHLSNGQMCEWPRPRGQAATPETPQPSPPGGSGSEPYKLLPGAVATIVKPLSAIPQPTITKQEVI

SMILES	activity change
O=C(COC(=O)/C=C/c1cccc(Cl)c1)NCCc1ccccc1	1.96%
CSc1ccc(C#N)cc1NC(=O)c1ccc(Cl)cc1	2.01%
O=C(COC(=O)c1ccc(F)cc1F)Nc1ncccn1	38.7% (active)
Cc1cccn2c(=O)c(C=O)c(Nc3ccc(S(N)(=O)=O)cc3)nc12	-2.3%
COC(=O)c1ccc(C(=O)OC)c(NC(=S)N2CCN(c3ccc(F)cc3)CC2)c1	-1.17%
CC(O)c1nc2ccccc2n1Cc1ccc([N+](=O)[O-])cc1 (configuration not stated)	-3.67%
O=C(O)c1ccc(N/N=C/c2ccc3ncccc3c2)cc1	-1.15%
Cc1cccc(C)c1NC(=O)C(c1ccc(C(F)(F)F)cc1)n1c(=O)c(-c2ccco2)nc2ccccc21 (configuration not stated)	26.7%
O=C(NC1CCCCC1)C(c1cc2ccccc2o1)n1c(=O)c(-c2ccco2)nc2ccccc21 (configuration not stated)	45.8% (active)
N/C(=N\S(=O)(=O)c1ccc(Cl)cc1)N1CCOCC1	4.34%
N#Cc1ccccc1NC(=O)COc1c(Br)cc(Br)c2cccnc12	-0.16%
O=C(CCCn1c(=O)c2sccc2n(CC(=O)NCC2CCCO2)c1=O)NCc1ccco1 (configuration not stated)	-1.63%
COc1ccc(Nc2cc(Sc3ccc(OC)cc3)ncn2)cc1	7.05%
O=C(COC(=O)c1ccc(F)c(S(=O)(=O)N2CCOCC2)c1)NCc1ccc2c(c1)OCO2	2.9%
O=C(CCN1C(=O)/C(=C/c2cccs2)SC1=S)NNC(=O)c1cccc(O)c1	42.1% (active)
FC(F)Oc1ccc(NC(=S)NCc2ccco2)cc1Cl	8.22%
NC(CSC(c1ccccc1)(c1ccccc1)c1ccc(-c2ccccc2)cc1)C(=O)O (configuration not stated)	-4.58%
Cc1ccc2[nH]c(=O)c(CN3CCCCC3)c(-c3ccccc3)c2c1	-1.94%
CC(C)CC(=O)Nc1ccc(Cc2ccncc2)cc1	1.88%
COc1ccc(CN2CCCCC2C)cc1OC (configuration not stated)	-0.13%
COC(=O)C1=C(C(=O)OC)C2(OC1c1ccc(Br)cc1)C(=O)c1ccccc1C2=O (configuration not stated)	0.81%
O=C(COC(=O)CSc1ccccc1)Nc1ccc(F)cc1F	-1.87%
Cc1ccc(S(=O)(=O)N2CC(O)C[C@H]2C(=O)OCC(=O)Nc2ccc(N3CCOCC3)cc2)cc1C (some centres not stated)	-2.65%
O=C(CCN1C(=O)C2CCCCC2C1=O)Nc1ccc(OC(F)F)cc1 (configuration not stated)	1.26%

SMILES	activity change
C#CCOCCOCCOCCNc1nc(N2CCN(C(=O)[C@H](CO)n3cc([C@@H](N)C(C)C)nn3)CC2)nc(N2CCN(C(=O)[C@H](CCC(=O)O)n3cc([C@@H](N)[C@H](C)CC)nn3)CC2)n1	-0.8%
COc1ccc2oc(N)nc2c1	0.82%
CC(=O)NC(CC(=O)Nc1nc(-c2ccccc2)c(C(C)=O)s1)c1ccccc1 (configuration not stated)	0.99%
Cc1ccc(CNC(=O)c2cccc3c2C(=O)c2ccc(N4CCC(C)CC4)cc2S3(=O)=O)cc1	45.8% (active)
O=C(Cn1nnc(-c2ccc(CN3CCOCC3)cc2)n1)NC1CCCCC1	4.12%
Fc1cccc(Cc2c(-c3ccc(Cl)cc3)nc3ccc(Cl)cn23)c1	6.82%
Cc1cccn2c(=O)c(/C=C3\SC(=S)N(CC(C)C)C3=O)c(NCCCOC(C)C)nc12	82.9% (active)
COc1ccc(/C(C)=N/N2CCOCC2)c(O)c1	1.11%
O=C(CO/N=C/c1ccc(OC(F)F)cc1)NCc1ccc(F)cc1	-1.87%
COC(=O)c1cccc(N(CC(=O)NCC2CCCO2)C(=O)CCC(=O)Nc2cc(C)on2)c1 (configuration not stated)	2.32%
CC(C)(C)NC(=O)c1ccc(Cn2cc(C(F)(F)F)ccc2=O)cc1	-4.39%
Cc1ccc(S(=O)(=O)c2ccc(Cl)cc2)cc1S(=O)(=O)NC(C(=O)O)C(C)C (configuration not stated)	-3.32%
COc1cccc(OC)c1C(=O)Nc1ccc(Cc2ccncc2)cc1	41.2% (active)
Cc1c(C(=O)NCCN2C(=O)S/C(=C\c3cccs3)C2=O)cccc1[N+](=O)[O-]	-0.17%
CC(=O)Nc1ccc(S(=O)(=O)N2CCC(C(=O)NC3CC3)CC2)cc1	-2.11%
CC1=CC2=NC(=O)/C(=C/c3coc4ccccc4c3=O)C(=N)N2O1	6.6%
Cc1ccc(CC2S/C(=C(/C#N)C(=O)N3CCOCC3)N(c3ccccc3)C2=O)cc1 (configuration not stated)	0.2%
CCCCc1nccn1CCn1ccnc1CCCC	-1.42%
CCOc1ccc(-c2nc(C)sc2CC(=O)O)cc1	1.37%
CC1C(=O)N2CCCc3cc(S(=O)(=O)NCc4ccc(F)cc4)cc1c32 (configuration not stated)	-0.59%
CCC(C)N1C(=O)S/C(=C/c2ccc(Sc3nc4ccccc4[nH]3)o2)C1=O (configuration not stated)	77.3% (active)
COc1ccc(-c2cc(C(F)(F)F)nc(S(C)(=O)=O)n2)cc1OC	-0.66%
Oc1ccc(N=Cc2c(O)ccc3ccccc23)cc1	72% (active)
